Values joined by “and” are separate entries in the source; they are usually repeats but may differ in a detail not shown here. Equal entries are not always repeated. The panel holds about 83,000 compounds, 20% with a hit somewhere; the sample as a whole holds those more often.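 Values shown are percent growth following 48 h exposure of cells in 96-well plates to a single concentration of compound; below 10 was considered active.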 Active and inactive are the calls of the source.
System: TK-10 renal
Test: NCI-60 one-dose screen, 48 h (100 = growth as untreated, 0 = no growth, -100 = all killed)
Settings: 10 µM unless noted

Q: With `COc1cc([C@H]2OC[C@@H]3C(c4cc(OC)c5c(c4)OCO5)OC[C@H]23)cc(OC)c1OC` (some centres undefined) as the compound, how does the growth read?
A: 84.5% [100 µM] (inactive) and 28.7% [100 µM] (inactive)

Q: With `COc1ccc2cc1Oc1ccc(cc1)CC1c3cc(OC)c(cc3CCN1C)Oc1c(OC)c(OC)cc3c1C(C2)N(C)CC3` (centres undefined) as the compound, how does the growth read?
A: -57.1% [75 µM] (active) and -97.5% [75 µM] (active)

Q: With `COc1cc2c(c3c1c(=O)c1ccccc1n3C)C=C([N+](=O)[O-])C(C)(C)O2` as the compound, how does the growth read?
A: 31.2% [100 µM] (inactive) and -98.1% [100 µM] (active)

Q: `COc1ccccc1-c1n[nH]c(-c2ccccc2O)n1` was tested. Which growth did it give?
A: 84.4% [100 µM] (inactive) and 32.7% [100 µM] (inactive)

Q: `NNc1[nH]c(=S)[nH]c1C(N)=O` was tested. Which growth did it give?
A: 121% [100 µM] (inactive) and 111% [100 µM] (inactive)

Q: For `NC(N)=Nc1ccc(CC(N)C(=O)O)cc1` (centres undefined), which growth is on record?
A: 107% [12.5 µM] (inactive) and 111% [12.5 µM] (inactive)

Q: How did the growth turn out when `N#Cc1n[nH]n(-c2ccccc2)c1=O` was run?
A: 115% [100 µM] (inactive) and 107% [100 µM] (inactive)

Q: `CC1OC(Oc2c(-c3cc(O)c(O)c(O)c3)oc3cc(O)cc(O)c3c2=O)C(O)C(O)C1O` (centres undefined) was tested. Which growth did it give?
A: 90.9% [100 µM] (inactive) and 92.6% [100 µM] (inactive)

Q: Which growth does the source give for `COC(=O)C1CCC(=O)N1CN(C(C)=O)c1cccc(O)c1` (centres undefined) here?
A: 77.3% [100 µM] (inactive) and 106% [100 µM] (inactive)

Q: `C[C@@H]1C[C@@H]2OC(=O)[C@]3(C)[C@H]2[C@@H](OC3(C)O)[C@]2(C)C(=O)C=C[C@@H]12` (some centres undefined) was tested. Which growth did it give?
A: -7.81% [100 µM] (active) and -18.5% [100 µM] (active)

Q: With `CC(C)CCCC(C)[C@H]1CC[C@H]2[C@@H]3CC[C@H]4C[C@@H](CCC=C(c5cc(Cl)c(O)c(C(=O)O)c5)c5cc(Cl)c(O)c(C(=O)O)c5)CC[C@]4(C)[C@H]3CC[C@]12C` (some centres undefined) (tested in a mixture with another compound) as the compound, how does the growth read?
A: 179% [50 µM] (inactive) and 2.06% [50 µM] (active)

Q: With `CCC1OC2(C)CC(C#N)(C#N)C1(C#N)C(=N)O2` (centres undefined) as the compound, how does the growth read?
A: 92.1% [100 µM] (inactive)

Q: With `COc1ccc2c(c1)N(C(C)=O)CN1C(=O)CCC21` (centres undefined) as the compound, how does the growth read?
A: 93% [100 µM] (inactive) and 101% [100 µM] (inactive)

Q: With `CC1CC(=O)N(N(C)C)C(C#N)(C#N)C1(C#N)C#N` (centres undefined) as the compound, how does the growth read?
A: -97.2% [100 µM] (active) and -90.4% [100 µM] (active)

Q: How did the growth turn out when `Cc1ccc(/C=N/Nc2cnccn2)s1` was run?
A: 116% [100 µM] (inactive) and 93% [100 µM] (inactive)

Q: `Cc1ccc(NC(=O)/C(=N\NC(N)=O)c2c(O)c3ccccc3[nH]c2=O)cc1` was tested. Which growth did it give?
A: 123% [100 µM] (inactive) and 118% [100 µM] (inactive)

Q: `COc1ccc(N=C(C)C(C)=Nc2ccc(OC)cc2)cc1` was tested. Which growth did it give?
A: 77.8% [100 µM] (inactive) and -88.6% [100 µM] (active)

Q: For `CO/C(N)=C(\C#N)N=Cc1ccc2ccccc2c1`, which growth is on record?
A: 12.8% [100 µM] (inactive) and -44.8% [100 µM] (active)

Q: `C/C=C1\NC(=O)[C@H]2CSSCCC=C[C@H](CC(=O)N[C@H](C(C)C)C(=O)N2)OC(=O)[C@H](C(C)C)NC1=O` was tested. Which growth did it give?
A: -93% [0.1 µM] (active) and -98.3% [0.1 µM] (active)

Q: `NC(=O)CC1OC(=O)Cc2cc3c(c(O)c21)C(=O)c1c(O)cccc1C3=O` (centres undefined) was tested. Which growth did it give?
A: 57.5% [100 µM] (inactive)

Q: Which growth does the source give for `Cc1ccc(OCC2OC(n3cnc4nc(Cl)nc(Cl)c43)CC2Oc2ccc(C)cc2)cc1` (centres undefined) here?
A: 1.81% [100 µM] (active) and -100% [100 µM] (active)

Q: With `CC1(C)Oc2ccc3c(=O)cc(-c4ccc(F)cc4)oc3c2C1C(=O)O` (centres undefined) as the compound, how does the growth read?
A: 100% [100 µM] (inactive) and 99.3% [100 µM] (inactive)

Q: With `CCCCCCCCOC(=O)C12Oc3ccc(-c4ccc5c(c4O)C(O)=C4C(=O)CC(C)C(O)C4(C(=O)OCCCCCCCC)O5)c(O)c3C(O)=C1C(=O)CC(C)C2O` (centres undefined) as the compound, how does the growth read?
A: -21.8% [100 µM] (active) and -100% [100 µM] (active)

Q: With `Cc1ccc(NC(=O)/C(Cc2cc(=O)oc3cc(O)ccc23)=N\NC(C)(C)C)cc1C` as the compound, how does the growth read?
A: 103% [100 µM] (inactive) and 101% [100 µM] (inactive)

Q: With `Cn1c2c(c3ccccc3c1=O)C(=O)c1ccccc1-2` as the compound, how does the growth read?
A: -92.2% [100 µM] (active) and -100% [100 µM] (active)

Q: How did the growth turn out when `COc1ccc(C2c3cc4c(c(OC)c3CC3OCC(=O)C32)OCO4)cc1OC` (centres undefined) was run?
A: 46.4% [100 µM] (inactive) and -11% [100 µM] (active)

Q: How did the growth turn out when `C=CC1=C(C)C2=NC1=CC1=NC(=C(CC)/C1=C\O)C=C1N=C3C(=C1C)C(=O)[C@H](C(=O)OC)C3=C1NC(=C2)[C@@H](C)[C@@H]1CCC(=O)O` was run?
A: 3.23% [100 µM] (active) and 7.05% [100 µM] (active)

Q: Which growth does the source give for `N/N=C(\C(=O)Nc1ccc([N+](=O)[O-])cc1)C(C1=Nc2cc([N+](=O)[O-])ccc2NC1)[N+](=O)[O-]` (centres undefined) here?
A: 117% [100 µM] (inactive) and 4.46% [100 µM] (active)

Q: `Cc1ccc(/C=N/Nc2nncc3ccccc23)s1` was tested. Which growth did it give?
A: 105% [100 µM] (inactive) and 21.6% [100 µM] (inactive)

Q: With `O=C(NC1=NC2C=CC([N+](=O)[O-])=CC2S1)C(=O)Nn1c(=S)[nH]c2ccccc2c1=O` (centres undefined) as the compound, how does the growth read?
A: 7.66% [100 µM] (active) and 13.1% [100 µM] (inactive)

Q: For `COC(=O)c1ccc(NC(=O)O/N=C(\Cl)C(C)C)cc1`, which growth is on record?
A: -100% [100 µM] (active)

Q: How did the growth turn out when `O=C1C=CC=C/C1=C1\N=C(c2ccccc2OCC(=O)c2ccc(Br)cc2)SS1` was run?
A: 65.8% [100 µM] (inactive) and 57.6% [100 µM] (inactive)

Q: For `NC(=S)Nc1[nH]c(=S)nc2c1SC1=N/C(=C\c3ccco3)C(=O)N12`, which growth is on record?
A: 75.1% [100 µM] (inactive) and 26.4% [100 µM] (inactive)

Q: For `COc1cc(Oc2c(C)c(Cl)c(OC)c(Cl)c2OC)c2c(c1Cl)COC2=O`, which growth is on record?
A: 20.3% [100 µM] (inactive) and 9.52% [100 µM] (active)

Q: For `C=C(CCC(C(=O)O)C1CCC2(C)C3=C(CCC12C)C1(C)CCC(O)C(C)(C)C1CC3)C(C)C` (centres undefined), which growth is on record?
A: -54.9% [100 µM] (active) and -100% [100 µM] (active)

Q: How did the growth turn out when `COc1ccc2nc(N/N=C/c3ccc(C)s3)cc(C)c2c1` was run?
A: -94.1% [100 µM] (active) and -97.3% [100 µM] (active)

Q: Which growth does the source give for `CC1CC2(OC2C)C(=O)OC2CCN(C)C/C=C(/COC(=O)C1(C)O)C2=O` (centres undefined) here?
A: 97.2% [100 µM] (inactive) and 101% [100 µM] (inactive)

Q: How did the growth turn out when `C=C1C(=O)O[C@H]2C[C@@]3(C)[C@H](O)CCC(=C)[C@@H]3[C@@H](OC(C)=O)[C@H]12` was run?
A: -98% [100 µM] (active) and -95.5% [100 µM] (active)

Q: Which growth does the source give for `COc1cc(C)c2c(c1C=O)Oc1c(c(C)c(O)c3c1C(O)OC3=O)OC2=O` (centres undefined) here?
A: -0.673% [100 µM] (active) and 99.4% [100 µM] (inactive)

— PubChem BioAssay (NCI)
